LmPK inh – LmPK (Leishmania mexicana) enzyme inhibition; purified LmPK, Kinase-Glo ATP luminescence, 1 h; AID 1721; Potency, µM (highest dose often 57.5 µM), for the others: at the highest dose activity change, negative = inhibition, actives largely listed as inhibitors; 290,000 compounds, 0.37% hits; note: potency is the fitted concentration of half-maximal effect; % is set by controls: 0 for no effect and ±100 for the full control effect
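Kinase-Glo luminescence read after 1 h RT reaction of 0.1 nM LmPK with 0.5 mM PEP and 0.1 mM ADP. Activity scaled between uninhibited and enzyme-free controls.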
Tb PYK inh – T. brucei pyruvate kinase inhibition; Q57TT1; TbPYK enzyme, Kinase-Glo Plus ATP luminescence, 45 min; Potency, µM (top dose mostly 76.8 µM), for inactives: at the top dose activity, negative = inhibition, hits mostly inhibitors; 410,000 compounds, 0.12% hits; AID 624173; note: potency is the fitted concentration of half-maximal effect; % is set by controls: 0 for no effect and ±100 for the full control effect; nearly all actives have a fitted effect of over 50% in size
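Assay buffer: 50 mM TEA pH 7.2, 100 mM KCl, 10 mM MgCl2, 0.05% BSA, 0.01% Tween-20. Pyruvate kinase from T. brucei plus substrate met compound, then ADP (130 uM final). Luminescence was read post 45 min RT.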
FBPA Giardia inh – Giardia lamblia aldolase inhibition; A8B2U2; purified Giardia FBPA; Potency, µM (titrated, usually from 59.6 µM), inactives show top-dose activity, negative = inhibition, most hits filed as inhibitors; 290,000 compounds, 0.71% hits; AID 2451; note: potency is the fitted concentration of half-maximal effect; % is set by controls: 0 for no effect and ±100 for the full control effect; nearly all actives have a fitted effect of over 55% in size
Target sequence (A8B2U2 whole entry, looked up): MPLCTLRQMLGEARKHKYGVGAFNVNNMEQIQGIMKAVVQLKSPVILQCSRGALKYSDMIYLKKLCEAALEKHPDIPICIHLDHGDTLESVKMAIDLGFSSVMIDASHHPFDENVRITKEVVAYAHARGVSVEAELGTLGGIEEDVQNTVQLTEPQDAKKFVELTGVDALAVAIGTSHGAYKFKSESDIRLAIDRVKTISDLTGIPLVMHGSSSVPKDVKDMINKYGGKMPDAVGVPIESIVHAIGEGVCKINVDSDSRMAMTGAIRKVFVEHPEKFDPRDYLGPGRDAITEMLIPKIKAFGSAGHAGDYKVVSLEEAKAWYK
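40 nM FBPA preincubated 10 min at RT with compound (up to 57.5 uM final), then substrate plus GAPDH/TPI/NAD/arsenate coupling and diaphorase/resazurin added. Fluorescence read after 20 min at RT, 525/598 nm.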
AMA1-RON2 inh – AMA1-RON2 (P. falciparum) interaction inhibition; AlphaScreen AMA1-biotinylated RON2 peptide binding; Potency, µM (titrated, usually from 58.2 µM), without a hit: at the highest dose activity change, negative = inhibition, hits mostly inhibitors; 360,000 compounds, 0.2% hits;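 note: potency is the fitted concentration of half-maximal effect; 0% = vehicle wells and -100% = peptide control; nearly all actives have a fitted effect of over 45% in size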
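AMA1 (3D7) with his tag at 25 nM final met compounds first, then biotinylated RON2 peptide at 25 nM; detection used donor plus acceptor beads, 10 µg/mL apiece, read by AlphaScreen after 30 min at room temperature.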
NS1 function inh – influenza NS1 inhibition | 270,000 compounds, 0.4% hits | Potency, µM (doses to about 46.1 µM), for the others: top-dose activity, positive = more growth | AID 2326; calls by dose curve; note: potency is the fitted concentration of half-maximal effect; actives are rising curves; nearly all actives have a fitted effect of over 50% in size
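OD600 was taken as the measure of yeast growth restored by compound in an NS1-expressing S. cerevisiae strain. Cells had been washed out of glucose medium and diluted 1:100 into galactose -URA medium, pH 6.0.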
NS1 inh valid – influenza NS1 function inhibition validation. shares compounds with NS1 function inh. influenza NS1 function cell assay, 15-point titration. activity change, negative = inhibition, % at 32.9 µM. 1,400 tested, under 10 active; calls by dose curve; note: 0% is about no effect
Flu PR8 replic – influenza virus titer reduction, NS1 project; virus titer (log TCID50), log10 TCID50 at 5 µM; 95 compounds, 30% hits; MDCK infected influenza A/PR/8/34, virus titer TCID50; active compounds read low; shares compounds with NS1 function inh; AID 504647; call rule not given here
* marks the source's active call; other numbers are inactive results; ? = inconclusive; nt = not tested or not shown; [ ] = another dose, or the depositor's remark. Compounds with a hit are over-represented: about 1.2% of the library has one in this group of screens. Unless noted, calls come from the whole dose curve; as a rule, active = well fitted curve in the direction sought with a large enough effect; inconclusive = small, poorly fitted or top-dose-only effect, or another doubt; inactive = no such curve, though single readings can be large; an effect the other way counts as inactive or inconclusive.

SMILES | LmPK inh | Tb PYK inh | FBPA Giardia inh | AMA1-RON2 inh | NS1 function inh | NS1 inh valid | others
COc1cc(/C=C\C(=O)NCc2ccc3[nH]c(C)cc3c2)cc(OC)c1OC | 2% | 3% | -8% | 1% | 1.3µM* | 21
C[N+]1(C)[C@@H]2CC(OC(=O)C(O)(c3cccs3)c3cccs3)C[C@H]1[C@@H]1O[C@@H]12 (stereo partly specified) | nt | 4% | nt | nt | nt | nt
COc1ccc(/C(C)=N\NS(C)(=O)=O)c(OC)c1 | 3% | 2% | -1% | 24% | ? | -3
CC1=C(SCc2ccccc2)C(=O)c2ccccc2C1=O | nt | -16% | nt | ? | nt | nt
CCOc1cc(/C=C2\N=C(C)OC2=O)cc(Br)c1OCC(=O)OC | -1% | -8% | 5% | 0% | ? | -35
N=c1c2c(n(Cc3ccc(F)cc3)c3c1CCC3)CCC2 | 5% | 0% | 11% | 2% | 1µM* | -29
COc1ccc(/C=C2\SC(=O)N(CCNC(=O)C3CCN(S(=O)(=O)c4cccs4)CC3)C2=O)cc1 | -4% | 1% | 0% | 0% | -9% | nt
CCCCNC(=S)NCc1ccc2[nH]c(C)cc2c1 | 6% | 0% | -10% | 15% | 1.4µM* | -6
O=S(=O)(c1ccccc1)N1CCC2(CC1)CN(C(c1ccccc1)c1ccccc1)C2 | nt | -4% | 3% | nt | nt | nt
Cc1[nH][nH]c(=O)c1C(c1c(C)[nH][nH]c1=O)c1cn(Cc2cccc3ccccc23)c2ccccc12 | 1% | 3% | ? | -4% | 13µM* | -11
COc1ccccc1-c1cc2nc(C)c(CCC(=O)NCCc3cccc(C)c3)c(C)n2n1 | nt | -1% | nt | nt | nt | nt
COc1ccc(/C=N/NS(=O)(=O)c2ccccc2)cc1OC(=O)c1ccc(C)cc1 | 8% | 5% | -12% | -6% | 8.9µM* | -5
CC(C)(C)NC(=O)c1ccccc1-c1nc2ccccc2s1 | 10% | 2% | 5% | -6% | ? | 16 | Flu PR8 replic=8.5
COc1cccc2c1OCC/C2=N\NC(=O)COc1ccc(C)cc1 | 1% | -10% | 0% | 1% | ? | -28
O=C(c1ccc(Br)o1)N1CCCc2ccccc21 | -11% | -5% | 5% | -2% | -8% | nt
COc1cc(-n2c(C)nc3cc(C(=O)O)ccc32)cc(OC)c1OC | 6% | -16% | 12% | -1% | nt | nt
COc1ccccc1CNC(=O)c1cc2cccc3c2n1CCS3 | nt | 2%[15.4 µM] | nt | nt | nt | nt
N/C(=N\OC(=O)c1cccc2ccccc12)c1ccccn1 | -20% | -9% | -3% | 28% | -74% | nt
C[C@H]1COC(=O)[C@H]2CCCN2C(=O)[C@@H](C)COC(=O)[C@H]2CCCN2C1=O | nt | nt | 2%[12.9 µM] | nt | nt | nt
Cc1cc(C)n2c(SCC(=O)N3CCN(S(=O)(=O)c4ccc(Cl)cc4)CC3)nnc2n1 | 6% | -3% | 21% | -7% | 10µM* | 0
CC1CCN(c2ccc(/C=N/n3nnnc3N)cc2[N+](=O)[O-])CC1 | -1% | 2% | 0% | ? | 3% | nt
O=S(=O)(c1ccc(NC(=S)NCCC(c2ccccc2)c2ccccc2)cc1)N1CCOCC1 | 2% | 2% | 0% | -2% | 14µM* | 15
COC(=O)NC(/C=C/c1ccccc1)C(C(C)=O)C(=O)OC (stereo unspecified) | nt | nt | -2% | nt | nt | nt
COc1ccc(-n2c(SCC(=O)N3CCCCC3)nc(O)cc2=O)cc1 | 2% | 1% | 12% | 12% | 11µM* | ? | Flu PR8 replic=8.5
Cn1c(SCC(=O)c2ccccc2)nnc1-c1cccs1 | 1% | -18% | 3% | -5% | ? | -25
SMILES | LmPK inh | Tb PYK inh | FBPA Giardia inh | AMA1-RON2 inh | NS1 function inh | NS1 inh valid | others
COc1cc(OC)cc(C2=Nn3c(nnc3-c3cccc(OC)c3)SC2)c1 | nt | nt | 8% | nt | nt | nt
CCC1(CC)NC(=O)N(CC(=O)OCn2nnc3ccccc3c2=O)C1=O | 4% | 1% | 0% | 0% | 7.1µM* | 3
CCCOc1ccc(C2NC(=S)NC(c3ccccc3)=C2C(=O)Nc2ccc(C)cc2)cc1OC (stereo unspecified) | 6% | -4% | 0% | 10% | 13µM* | 0
CCN(CC)S(=O)(=O)c1ccc(C)c(NC(=O)CSc2nnnn2C)c1 | nt | -20% | nt | 3%[11.6 µM] | nt | nt
CC(C)OC(=O)[C@@H]1CC[C@H](C)[C@@H](CCCCO)O1 | nt | nt | 1% | nt | nt | nt
Cc1ccc(-n2c(SCC(=O)Nc3ccc4c5c(cccc35)CC4)nc(O)c(C)c2=O)cc1 | 0% | 6% | 7% | 1% | 7.9µM* | 38
CCOC(=O)c1c(C)[nH]c(C(=O)C(C)OC(=O)c2cccc(OCc3c(C)noc3C)c2)c1C (stereo unspecified) | 6% | -17% | -7% | -5% | 13µM* | -8
CCCCn1cc[n+](C)c1 | nt | nt | -1% | nt | nt | nt
COc1ccc(NC(=O)CSc2nnc(-c3cccs3)n2-c2ccccc2)cc1 | -2% | 1% | 2% | -5% | 2.8µM* | 12
